Several values for one entry are separate records, joined by “and”; a condition that tells them apart may be missing. Equal values may be shown once. Among all 5,500 compounds or so, about 2,000 (36%) were called active. About 18% were inconclusive and are not listed. No stated cut-off is given here; in the data, active means normalized growth mostly below about 0.91 (no sharp cut-off); inconclusive means no clear call, values can overlap the other calls; inactive means mostly above about 0.92. The list shows a part of the results.
Test: chemical genetic growth profiling, strain panel (AID 1159580);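 further: tested at 20 µM; growth read once vehicle control cultures reached saturation at 30 °C; 1 = growth at the plate median or of vehicle wells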
Settings: growth OD

Measured: normalized growth

C1CCc2nnnn2CC1
inactive: S. cerevisiae deletion strains, locus YJR075W, strain HOC1, stronger effect = lower value 1.03 and 1.01 | S. cerevisiae deletion strains, locus YKL009W, strain mrt4, stronger effect = lower value 1.03 | S. cerevisiae deletion strains, locus YKL068W, stronger effect = lower value 1.02 | S. cerevisiae deletion strains, locus YKL085W, strain MDH1 (second series), stronger effect = lower value 1 | S. cerevisiae deletion strains, locus YKL085W, strain MDH1, stronger effect = lower value 1 | S. cerevisiae deletion strains, locus YKL160W, strain elf1, stronger effect = lower value 1.01 | S. cerevisiae deletion strains, locus YKL190W, strain CNB1, stronger effect = lower value 1 | S. cerevisiae deletion strains, locus YKR001C, strain vps1, stronger effect = lower value 1.02 | S. cerevisiae deletion strains, locus YKR026C, strain gcn3, stronger effect = lower value 1.01 | S. cerevisiae deletion strains, locus YKR091W, strain srl3, stronger effect = lower value 1 | S. cerevisiae deletion strains, locus YLL001W, strain dnm1, stronger effect = lower value 1 | S. cerevisiae deletion strains, locus YLL026W, stronger effect = lower value 1 | S. cerevisiae deletion strains, locus YLL041C, strain sdh2, stronger effect = lower value 1 | S. cerevisiae deletion strains, locus YLR027C, strain aat2, stronger effect = lower value 1 | S. cerevisiae deletion strains, locus YLR039C, strain RIC1, stronger effect = lower value 1.03 | S. cerevisiae deletion strains, locus YLR058C, strain SHM2, stronger effect = lower value 1.02 | S. cerevisiae deletion strains, locus YLR102C, strain apc9, stronger effect = lower value 1 | S. cerevisiae deletion strains, locus YLR113W, strain HOG1, stronger effect = lower value 0.985 | S. cerevisiae deletion strains, locus YLR221C, strain rsa3, stronger effect = lower value 1.01 | S. cerevisiae deletion strains, locus YLR258W, strain gsy2, stronger effect = lower value 1.01 | S. cerevisiae deletion strains, locus YLR262C, strain YPT6 (second series), stronger effect = lower value 1.02 | S. cerevisiae deletion strains, locus YLR262C, strain YPT6, stronger effect = lower value 1.04 | S. cerevisiae deletion strains, locus YLR268W, strain sec22, stronger effect = lower value 1.05 | S. cerevisiae deletion strains, locus YLR320W, strain mms22, stronger effect = lower value 1.01 | S. cerevisiae deletion strains, locus YLR330W, strain CHS5, stronger effect = lower value 1 | S. cerevisiae deletion strains, locus YLR342W, strain FKS1 (second series), stronger effect = lower value 1.01 | S. cerevisiae deletion strains, locus YLR342W, strain FKS1, stronger effect = lower value 1.01 | S. cerevisiae deletion strains, locus YLR357W, strain rsc2, stronger effect = lower value 0.983 | S. cerevisiae deletion strains, locus YLR370C, strain arc18, stronger effect = lower value 1.01 | S. cerevisiae deletion strains, locus YLR371W, strain rom2, stronger effect = lower value 1.02 | S. cerevisiae deletion strains, locus YLR384C, strain iki3, stronger effect = lower value 0.999 | S. cerevisiae deletion strains, locus YLR418C, strain cdc73, stronger effect = lower value 1.02 | S. cerevisiae deletion strains, locus YML016C, strain PPZ1, stronger effect = lower value 1.01 | S. cerevisiae deletion strains, locus YML032C, strain rad52, stronger effect = lower value 1.03 | S. cerevisiae deletion strains, locus YML120C, strain ndi1, stronger effect = lower value 0.998 | S. cerevisiae deletion strains, locus YML124C, strain tub3, stronger effect = lower value 1.01 | S. cerevisiae deletion strains, locus YMR058W, strain fet3, stronger effect = lower value 1.01 | S. cerevisiae deletion strains, locus YMR078C, strain ctf18, stronger effect = lower value 1.02 | S. cerevisiae deletion strains, locus YMR125W, strain sto1, stronger effect = lower value 1.01 | S. cerevisiae deletion strains, locus YMR129W, stronger effect = lower value 1.01 | S. cerevisiae deletion strains, locus YMR205C, strain PFK2, stronger effect = lower value 1.03 | S. cerevisiae deletion strains, locus YMR223W, strain ubp8, stronger effect = lower value 0.987 | S. cerevisiae deletion strains, locus YMR231W, strain pep5, stronger effect = lower value 1 | S. cerevisiae deletion strains, locus YMR263W, strain SAP30, stronger effect = lower value 1.03 | S. cerevisiae deletion strains, locus YMR307W, strain GAS1, stronger effect = lower value 1.01 | S. cerevisiae deletion strains, locus YNL067W, strain RPL9B, stronger effect = lower value 1.03 | S. cerevisiae deletion strains, locus YNL071W, strain lat1, stronger effect = lower value 0.999 | S. cerevisiae deletion strains, locus YNL128W, strain TEP1, stronger effect = lower value 1.02 | S. cerevisiae deletion strains, locus YNL153C, strain GIM3, stronger effect = lower value 1.02 and 1.14 | S. cerevisiae deletion strains, locus YNL175C, strain NOP13, stronger effect = lower value 1.01 | S. cerevisiae deletion strains, locus YNL183C, strain NPR1, stronger effect = lower value 0.918 | S. cerevisiae deletion strains, locus YNL197C, strain WHI3, stronger effect = lower value 1.01 | S. cerevisiae deletion strains, locus YNL209W, strain ssb2, stronger effect = lower value 1.01 | S. cerevisiae deletion strains, locus YNL224C, strain SQS1, stronger effect = lower value 1.02 | S. cerevisiae deletion strains, locus YNL233W, strain BNI4, stronger effect = lower value 0.982 | S. cerevisiae deletion strains, locus YNL248C, strain rpa49, stronger effect = lower value 0.994 | S. cerevisiae deletion strains, locus YNL250W, strain rad50, stronger effect = lower value 1 | S. cerevisiae deletion strains, locus YNL271C, strain bni1, stronger effect = lower value 1.02 | S. cerevisiae deletion strains, locus YNL298W, strain CLA4, stronger effect = lower value 1.01 | S. cerevisiae deletion strains, locus YNL307C, strain MCK1, stronger effect = lower value 1.01 | S. cerevisiae deletion strains, locus YNL322C, strain KRE1 (second series), stronger effect = lower value 1.01 | S. cerevisiae deletion strains, locus YNL322C, strain KRE1, stronger effect = lower value 1.01 and 1 | S. cerevisiae deletion strains, locus YNR049C, strain mso1, stronger effect = lower value 1.01 | S. cerevisiae deletion strains, locus YNR052C, strain pop2, stronger effect = lower value 1 | S. cerevisiae deletion strains, locus YOL006C, strain TOP1, stronger effect = lower value 1.08 | S. cerevisiae deletion strains, locus YOL012C, strain htz1 0.99 | S. cerevisiae deletion strains, locus YOL147C, strain pex11, stronger effect = lower value 1.01 | S. cerevisiae deletion strains, locus YOR001W, strain rrp6, stronger effect = lower value 1 | S. cerevisiae deletion strains, locus YOR061W, strain CKA2, stronger effect = lower value 1.01 | S. cerevisiae deletion strains, locus YOR069W, strain VPS5, stronger effect = lower value 1.02 | S. cerevisiae deletion strains, locus YOR070C, strain gyp1, stronger effect = lower value 0.999 | S. cerevisiae deletion strains, locus YOR080W, strain dia2, stronger effect = lower value 1 | S. cerevisiae deletion strains, locus YOR083W, strain WHI5 (second series), stronger effect = lower value 1.02 | S. cerevisiae deletion strains, locus YOR083W, strain WHI5, stronger effect = lower value 1.02 | S. cerevisiae deletion strains, locus YOR106W, strain vam3, stronger effect = lower value 1.01 | S. cerevisiae deletion strains, locus YOR136W, strain idh2, stronger effect = lower value 0.992 | S. cerevisiae deletion strains, locus YOR144C, strain elg1, stronger effect = lower value 1.01 | S. cerevisiae deletion strains, locus YOR184W, strain ser1, stronger effect = lower value 1.03 | S. cerevisiae deletion strains, locus YOR231W, strain MKK1, stronger effect = lower value 0.982 | S. cerevisiae deletion strains, locus YOR265W, strain rbl2, stronger effect = lower value 1.02 | S. cerevisiae deletion strains, locus YOR270C, strain vph1, stronger effect = lower value 1.04 | S. cerevisiae deletion strains, locus YOR290C, strain snf2, stronger effect = lower value 1.01 | S. cerevisiae deletion strains, locus YOR316C, strain cot1, stronger effect = lower value 1.01 | S. cerevisiae deletion strains, locus YPL051W, strain arl3, stronger effect = lower value 1.01 | S. cerevisiae deletion strains, locus YPL055C, strain LGE1, stronger effect = lower value 0.977 | S. cerevisiae deletion strains, locus YPL078C, strain atp4, stronger effect = lower value 1.01 | S. cerevisiae deletion strains, locus YPL106C, strain sse1, stronger effect = lower value 1 | S. cerevisiae deletion strains, locus YPL240C, strain hsp82, stronger effect = lower value 1.02 | S. cerevisiae deletion strains, locus YPL241C, strain CIN2, stronger effect = lower value 1 | S. cerevisiae deletion strains, locus YPL256C, strain CLN2, stronger effect = lower value 0.976 | S. cerevisiae deletion strains, locus YPR119W, strain clb2, stronger effect = lower value 1 | S. cerevisiae deletion strains, locus YPR141C, strain kar3, stronger effect = lower value 1 | S. cerevisiae deletion strains, locus YPR163C, strain tif3, stronger effect = lower value 1.02 | S. cerevisiae deletion strains, locus YPR167C, strain met16, stronger effect = lower value 1.01 | S. cerevisiae deletion strains, strain wtn01, stronger effect = lower value 1.02 | S. cerevisiae strains, strain wild type, stronger effect = lower value 1.01

From PubChem BioAssay AID1159580 (chemical genetic matrix, 2015)
